In PubChem BioAssay AID1053126 (Broad Institute, 2014):
Entries with a potency or affinity are not part of this list. The source made the active and inactive calls.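 How the source made its calls: active means cell killing with a fitted half-effect concentration at or below twice the top valid dose; inconclusive means flat curve with 30 to 70 percent drop, or poor fit; inactive means the rest.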

Experiment: HEK293T cell cytotoxicity, dose response, cytotoxicity control, ATP luminescence, cherry-pick, set 6 (AID 1053126)
Conditions: HEK293T viability, CellTiter-Glo ATP luminescence, 72 h; series mostly up to 26 µM

SMILES: CC(=O)c1cccc(-c2ccnc3c2CC(C(=O)NCc2ccc(F)c(F)c2)O3)c1 (stereo not given)
- outcome: inactive

SMILES: O=C(COC(=O)c1cc(S(=O)(=O)N2CCCCC2)ccc1N1CCOCC1)c1ccccc1Cl
- outcome: inactive

SMILES: COc1ccc(CCN=C(N)NS(=O)(=O)c2ccc(F)cc2)cc1
- outcome: inactive

SMILES: NC(=O)c1cc([N+](=O)[O-])ccc1NCc1cccnc1
- outcome: inactive

SMILES: Nc1ccc2nc(-c3ccccc3)cnc2c1
- outcome: inactive

SMILES: COCCCOc1cc(NCc2ccccc2)c2ncn(C(C)C)c2c1
- outcome: inactive

SMILES: O=C(C1=NN(c2ccccc2)C2C(=O)N(c3ccccc3)C(=O)C12)c1ccccc1 (stereo not given)
- outcome: inactive

SMILES: CC1CCCCC1NC(=O)CN1C(=O)c2cccc(N)c2C1=O (stereo not given)
- outcome: inactive

SMILES: Cc1ccc2nc3c(cc(C(=O)NCc4ccccc4)c(=N)n3CCCn3ccnc3)c(=O)n2c1
- outcome: inactive

SMILES: Cc1c(C(=O)NCc2cccc([N+](=O)[O-])c2)sc(=O)n1Cc1cccc(F)c1
- outcome: inactive
